About 79,000 compounds went through this panel and 15% of them were active in at least one assay; those are over-represented in the sample as a whole. Calls of active or inactive are those of the source. Rule as the data show it: active = growth inhibition above about 70%; inactive = the rest.
Columns and labels:
[1] = NCI Yeast Anticancer Drug Screen. Data for the rad50 strain (AID 155);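 also: 0% = growth of vehicle-only cultures of the same strain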; settings: S. cerevisiae rad50 strain growth inhibition; at 50.0 µM; hits give high values
Outline: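 Growth of the mutant yeast was measured after compound exposure and referenced to vehicle-treated cultures.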

[2] = NCI Yeast Anticancer Drug Screen. Data for the mec2-1 strain (AID 157); settings: S. cerevisiae mec2-1 strain, at 50.0 µM, hits give high values
Outline: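 Strain: mec2-1 (DNA repair/cell cycle alteration). Compound exposure, then growth measured; inhibition expressed relative to vehicle.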

[3] = NCI Yeast Anticancer Drug Screen. Data for the sgs1 mgt1 strain (AID 161);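 also: 0% = growth of cultures given vehicle only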; settings: S. cerevisiae sgs1 mgt1 strain, at 50.0 µM, hits give high values
Outline: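 Read-out: growth inhibition vs vehicle controls. Cells: mutant yeast strain deficient in DNA damage repair.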

[4] = NCI Yeast Anticancer Drug Screen. Data for the cln2 rad14 strain (AID 165);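 also: 0% = growth equal to vehicle treated cultures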; settings: S. cerevisiae cln2 rad14 strain, at 50.0 µM, hits give high values
Outline: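 Compounds are applied to the cln2 rad14 yeast strain, and growth is then compared with that of vehicle-treated cultures to give inhibition.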

[5] = NCI Yeast Anticancer Drug Screen. Data for the bub3 strain (AID 167); settings: S. cerevisiae bub3 mutant strain, at 50.0 µM, hits give high values
Outline: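 Whole-cell yeast assay. The mutant strain was incubated with compounds, and growth inhibition was determined by comparison with vehicle-treated cells.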

[6] = NCI Yeast Anticancer Drug Screen. Data for the mlh1 rad18 strain (AID 175); settings: S. cerevisiae mlh1 rad18 strain growth inhibition; at 50.0 µM; hits give high values
Outline: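 Read-out is yeast growth inhibition, calculated against vehicle-only controls. The compound was applied to a strain engineered with DNA damage repair alterations.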

Measured: growth inhibition

CCOC(=O)/C(=C\c1ccc(OCc2ccccc2)c(OC)c1)C(=O)c1ccccc1
inactive: [1] 15.6% | [2] -9.55% | [3] 8.3% | [4] -5.15% | [5] -13.4% | [6] -15.3%

COC(=O)[C@@]1(C)/C(=N/NS(=O)(=O)c2ccc(C)cc2)CCC[C@@H]1C
inactive: [1] 11.4% | [2] -23% | [3] -7.15% | [4] 3.05% | [5] -1.4% | [6] -1.85%

COc1cc2c(cc1OC)C(c1ccc([N+](=O)[O-])c(C)c1)=NCC2
inactive: [1] 28.1% | [2] -15.7% | [3] 39.5% | [4] 15.3% | [5] 19.4% | [6] 0.25%

C=CCOC1OC(CO)C(O)C(O)C1O (centres undefined)
inactive: [1] 9.8% | [2] 38% | [3] 29.2% | [4] 11.5% | [5] 7.3% | [6] 9.35%

BrCc1cccc2cccc(CBr)c12
inactive: [1] -5.35% | [2] 17.4% | [3] 10.4% | [4] -10.5% | [5] 9.05% | [6] 2.65%

COc1ccc(C(O)C(CN(C)C)CN(C)C)cc1 (centres undefined)
inactive: [1] -0.75% | [2] -19.6% | [3] 6.65% | [4] 8.15% | [5] 8.7% | [6] 10.8%

CCN(c1ccccc1)c1ncnc2nc[nH]c12
inactive: [1] 6.75% | [2] 0.75% | [3] -1.75% | [4] -28.9% | [5] 19.9% | [6] -5.5%

O=c1[nH]cnc2c1CN(c1ccc(Cl)cc1)C2
inactive: [1] -14.5% | [2] 3.45% | [3] -11.3% | [4] -29.6% | [5] -19.2% | [6] -1.9%

Cc1ccc2c(c1)N=C(Nc1ccccc1)N=S2(C)=O (centres undefined)
inactive: [1] 2.95% | [2] -18.7% | [3] 0.45% | [4] -11.7% | [5] -7.55% | [6] -41.5%

Cc1cc2nnn(C3CCCCO3)c2cc1C (centres undefined)
inactive: [1] 3.25% | [2] -12.9% | [3] -17.9% | [4] -15.8% | [5] 12.8% | [6] -31.7%

CC1CN(c2ccccc2)NC1=O (centres undefined)
inactive: [1] 0.4% | [2] -32.7% | [3] 0.05% | [4] 27.1% | [5] -19.6% | [6] -7.55%

O=P(O)(O)c1ccc(-c2ccc(P(=O)(O)O)cc2)cc1
inactive: [1] -4.7% | [2] 2.85% | [3] 12.8% | [4] -32.2% | [5] 2.3% | [6] -1.75%

c1ccc2c(c1)ccc1ccc3ocnc3c12
inactive: [1] 6.45% | [2] -0.95% | [3] -3.15% | [4] -6.6% | [5] 9.15% | [6] 10%

CCN(CC)CCOC(=O)Cc1ccccc1
inactive: [1] -8.9% | [2] -12.7% | [3] 19.9% | [4] 7.65% | [5] 6.5% | [6] 0.9%

CC(C)C(N)C(=O)NO (centres undefined)
inactive: [1] -17.1% | [2] 17.9% | [3] -13.4% | [4] 5.05% | [5] -1.7% | [6] -7.3%

Cc1ccc(Br)c([N+](=O)[O-])c1
inactive: [1] 5.1% | [2] -4.75% | [3] 2.1% | [4] 5.85% | [5] -0.2% | [6] 1.75%

COc1ccc(-c2cc(=O)c3c([nH]2)CCCC3)cc1
inactive: [1] -10.9% | [2] -6.95% | [3] -11.2% | [4] -16.8% | [5] -4.3% | [6] 5.55%

O=C(/C=C/c1ccccc1)CC(=O)c1ccccc1.O=C(/C=C/c1ccccc1)CC(=O)c1ccccc1.[Cu]
inactive: [1] -17.1% | [2] -10.7% | [3] -15.7% | [4] -35.8% | [5] -2.45% | [6] -15.9%

Cc1ccc(S(=O)[O-])cc1.Cc1ccc(S(=O)[O-])cc1.[Zn+2]
inactive: [1] 26.9% | [2] 1.05% | [3] 16% | [4] 14.8% | [5] -1.95% | [6] 0.4%

Reference: PubChem BioAssay (NCI)
